Test results: PubChem BioAssay (EPA / NIEHS)
The source made the active and inactive calls. How the source made its calls: active means hit-call score of the fitted dose curve at least 0.9, where 1 is the maximum; inactive means score below 0.9.

Legend:
[1] = read-out: Tissue plasminogen activator (tPA), PLAT (gene 5327); test: BSK_BE3C_tPA: BioMAP Diversity Plus: BE3C Assay for Tissue plasminogen activator (tPA) Biomarker Activity (AID 2283041); details: primary human bronchial epithelial cells; actives raise or lower the signal
Procedure, shortened: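 Primary human lung bronchial epithelial cultures receive test chemical; after 24 h, tPA is quantified by ELISA, and gain or loss of signal is fitted bidirectionally relative to DMSO baseline.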

[2] = read-out: Interleukin-8 (IL8), CXCL8 (gene 3576); test: BSK_CASM3C_IL8: BioMAP Diversity Plus: CASM3C Assay for Interleukin-8 (IL8) Biomarker Activity (AID 2283042); details: primary human coronary artery smooth muscle cells; actives raise or lower the signal;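 further: IL-8 protein level quantified by ELISA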
[3] = read-out: Human Leukocyte Antigen - DR isotype (HLADR), HLA-DRA (gene 3122); test: BSK_CASM3C_HLADR: BioMAP Diversity Plus: CASM3C Assay for Human Leukocyte Antigen - DR isotype (HLADR) Biomarker Activity (AID 2283043); details: primary human coronary artery smooth muscle cells; actives raise or lower the signal;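 further: cell-surface HLA-DR protein level quantified by ELISA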
[4] = read-out: Macrophage colony-stimulating factor (MCSF), CSF1 (gene 1435); test: BSK_CASM3C_MCSF: BioMAP Diversity Plus: CASM3C Assay for Macrophage colony-stimulating factor (MCSF) Biomarker Activity (AID 2283044); details: primary human coronary artery smooth muscle cells; actives raise or lower the signal;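 further: M-CSF protein amount quantified by ELISA after 24 h exposure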
[5] = read-out: Low-density lipoprotein receptor (LDLR), LDLR (gene 3949); test: BSK_CASM3C_LDLR: BioMAP Diversity Plus: CASM3C Assay for Low-density lipoprotein receptor (LDLR) Biomarker Activity (AID 2283045); details: primary human coronary artery smooth muscle cells; actives raise or lower the signal;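 further: LDLR protein level on the cell surface quantified by ELISA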
[6] = read-out: Monocyte Chemoattractant Protein-1 (MCP1), CCL2 (gene 6347); test: BSK_CASM3C_MCP1: BioMAP Diversity Plus: CASM3C Assay for Monocyte Chemoattractant Protein-1 (MCP1) Biomarker Activity (AID 2283046); details: primary human coronary artery smooth muscle cells; actives raise or lower the signal;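 further: MCP-1 level quantified by ELISA 24 h after dosing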
[7] = BSK_CASM3C_Proliferation: Cell Proliferation Assessment in the BioMAP Diversity Plus: CASM3C Assay (AID 2283047); details: primary human coronary artery smooth muscle cells;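 further: sulforhodamine B total protein stain as relative cell number at 560 nm; sub-confluent cells exposed 48 h before staining; fitted both ways against DMSO so gain or loss of cell number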
[8] = read-out: Monokine induced gamma interferon (MIG), CXCL9 (gene 4283); test: BSK_CASM3C_MIG: BioMAP Diversity Plus: CASM3C Assay for Monokine induced gamma interferon (MIG) Biomarker Activity (AID 2283048); details: primary human coronary artery smooth muscle cells; actives raise or lower the signal;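 further: MIG protein level measured by ELISA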
[9] = read-out: serum amyloid A (SAA), SAA1 (gene 6288); test: BSK_CASM3C_SAA: BioMAP Diversity Plus: CASM3C Assay for serum amyloid A (SAA) Biomarker Activity (AID 2283049); details: primary human coronary artery smooth muscle cells; actives raise or lower the signal;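 further: SAA protein level quantified by ELISA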
[10] = BSK_CASM3C_SRB: Viability Assessment in the BioMAP Diversity Plus: CASM3C Assay (AID 2283050); details: primary human coronary artery smooth muscle cells;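 further: total protein by SRB staining as cytotoxicity measure in parallel cultures; cells exposed to compound for 24 h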
[11] = read-out: Thrombomodulin, THBD (gene 7056); test: BSK_CASM3C_Thrombomodulin: BioMAP Diversity Plus: CASM3C Assay for Thrombomodulin Biomarker Activity (AID 2283051); details: primary human coronary artery smooth muscle cells; actives raise or lower the signal;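 further: thrombomodulin protein level measured by ELISA 24 h after dosing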
[12] = read-out: Tissue Factor, F3 (gene 2152); test: BSK_CASM3C_TissueFactor: BioMAP Diversity Plus: CASM3C Assay for Tissue Factor Biomarker Activity (AID 2283052); details: primary human coronary artery smooth muscle cells; actives raise or lower the signal;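 further: cell surface tissue factor protein level read by ELISA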
[13] = read-out: Interferon-gamma inducible Protein 10 (IP10), CXCL10 (gene 3627); test: BSK_hDFCGF_IP10: BioMAP Diversity Plus: hDFCGF Assay for Interferon-gamma inducible Protein 10 (IP10) Biomarker Activity (AID 2283053); details: primary human foreskin fibroblasts; actives raise or lower the signal
Procedure, shortened: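 Primary foreskin fibroblasts, human; 24 h compound exposure; IP-10 by ELISA; bidirectional fit vs DMSO.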

[14] = read-out: Urokinase-type plasminogen activator receptor (uPAR), PLAUR (gene 5329); test: BSK_CASM3C_uPAR: BioMAP Diversity Plus: CASM3C Assay for Urokinase-type plasminogen activator receptor (uPAR) Biomarker Activity (AID 2283054); details: primary human coronary artery smooth muscle cells; actives raise or lower the signal;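 further: cell-surface uPAR protein level quantified by ELISA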
[15] = read-out: Vascular cell adhesion molecule 1 (VCAM1), VCAM1 (gene 7412); test: BSK_CASM3C_VCAM1: BioMAP Diversity Plus: CASM3C Assay for Vascular cell adhesion molecule 1 (VCAM1) Biomarker Activity (AID 2283055); details: primary human coronary artery smooth muscle cells; actives raise or lower the signal;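 further: VCAM-1 protein level quantified by ELISA on the cells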
[16] = read-out: Collagen III, COL3A1 (gene 1281); test: BSK_hDFCGF_CollagenIII: BioMAP Diversity Plus: hDFCGF Assay for Collagen III Biomarker Activity (AID 2283056); details: primary human foreskin fibroblasts; actives raise or lower the signal
Procedure, shortened: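 Human foreskin primary fibroblasts were exposed to test chemicals for 24 h, after which collagen III was quantified by ELISA. Activity was fitted bidirectionally against DMSO as negative control and baseline.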

[17] = read-out: Epidermal growth factor receptor (EGFR), EGFR (gene 1956); test: BSK_hDFCGF_EGFR: BioMAP Diversity Plus: hDFCGF Assay for Epidermal growth factor receptor (EGFR) Biomarker Activity (AID 2283057); details: primary human foreskin fibroblasts; actives raise or lower the signal
Procedure, shortened: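 hDFCGF system, primary human foreskin fibroblasts; compound 24 h; EGFR measured by ELISA; DMSO = negative control/baseline; bidirectional fitting.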

[18] = read-out: Interleukin-8 (IL8), CXCL8 (gene 3576); test: BSK_hDFCGF_IL8: BioMAP Diversity Plus: hDFCGF Assay for Interleukin-8 (IL8) Biomarker Activity (AID 2283058); details: primary human foreskin fibroblasts; actives raise or lower the signal
Procedure, shortened: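 hDFCGF human dermal fibroblasts; 24 h chemical exposure; IL-8 by ELISA; bidirectional curve fit vs DMSO baseline; gain or loss of signal scored.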

[19] = read-out: Macrophage colony-stimulating factor (MCSF), CSF1 (gene 1435); test: BSK_hDFCGF_MCSF: BioMAP Diversity Plus: hDFCGF Assay for Macrophage colony-stimulating factor (MCSF) Biomarker Activity (AID 2283060); details: primary human foreskin fibroblasts; actives raise or lower the signal
Procedure, shortened: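 Human foreskin primary fibroblasts were treated with test chemical for 24 h, and M-CSF was then measured by ELISA. Data were fitted bidirectionally against DMSO as the negative control and activity baseline.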

[20] = BSK_hDFCGF_Proliferation: Cell Proliferation Assessment in the BioMAP Diversity Plus: hDFCGF Assay (AID 2283059); details: primary human foreskin fibroblasts;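 further: curves fitted for both rise and fall of signal versus DMSO baseline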
Procedure, shortened: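 This proliferation readout used SRB total-protein staining of human foreskin fibroblasts […], normalized to DMSO with bidirectional curve fitting.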

Measured: AC50

c1ccc2c(c1)-c1cccc3cccc-2c13
active: [16] 16.4 µM
not listed: [20]
inactive: all other assays above

O=[N+]([O-])C(Br)(CO)CO
inactive: [1] | [4] | [5] | [12] | [14]
active: [2] 34.3 µM | [3] 29.5 µM | [6] 28.1 µM | [7] 24.7 µM | [8] 32.7 µM | [9] 30.3 µM | [10] 32.7 µM | [11] 24.7 µM | [13] 28.5 µM | [15] 28.1 µM | [16] 36.7 µM | [17] 36.4 µM | [18] 37.2 µM | [19] 26.6 µM

O=P(OCCCl)(OCCCl)OCCCl
not listed: [1]
inactive: all other assays above

[Cl-].[Cl-].[Hg+2]
inactive: [17]
active: [1] 31.8 µM | [2] 35.5 µM | [3] 25.4 µM | [4] 26.5 µM | [5] 34.8 µM | [6] 33.5 µM | [7] 29.3 µM | [8] 33.9 µM | [9] 30.6 µM | [10] 36.6 µM | [11] 5.21 µM | [12] 32.6 µM | [13] 11.5 µM | [14] 34.4 µM | [15] 26.5 µM | [16] 11.6 µM | [18] 13.6 µM | [19] 10.7 µM

ClCCOCCCl
not listed: [20]
inactive: all other assays above

Nc1ccc(Cl)cc1N
active: [7] 6.89 µM | [11] 5.73 µM | [15] 3.97 µM | [19] 6.73 µM
not listed: [20]
inactive: all other assays above

C[C@]12C=CC3=C4CCC(=O)C=C4CC[C@H]3[C@@H]1CC[C@@H]2O
not listed: [1]
inactive: all other assays above
